The list is not random: actives were taken first. Their share in the collection is about 9%.
JMJD2A Tudor = blocks the human JMJD2A Tudor domain; Potency, µM (doses to about 114 µM), for the others: at the top dose activity change, negative = inhibition, most hits filed as inhibitors; 4.4% of 390,000 active; AlphaScreen JMJD2A-Tudor / H3K4me3 peptide binding; also: % is scaled to controls: 0 for no effect and ±100 for the full control effect; nearly all actives have a fitted effect of over 50% in size
12-LOX inh = blocks human arachidonate 12S-lipoxygenase. P18054. purified 12hLO, xylenol orange hydroperoxide absorbance. Potency, µM (doses to about 108 µM), inactives show at the highest dose activity change, negative = inhibition, usual class: inhibitors. 1.1% of 580,000 active. AID 1671190; also: % is scaled to controls: 0 for no effect and ±100 for the full control effect
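Hydroperoxide product was detected by ferrous iron/xylenol orange as the 573 to 405 nm absorbance ratio. Arachidonic acid at 40 uM (final) was turned over for 30 min at room temperature by 150 nM human 12hLO, pH 7.0 Hepes buffer, after 15 min compound preincubation.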
G9a block = blocks human histone lysine methyltransferase G9a; G9a H3K9 monomethylation, AlphaScreen, 2 h; AID 504332; 8.8% of 350,000 active; Potency, µM (doses to about 102 µM), for inactives: at the highest dose activity, negative = inhibition, most hits filed as inhibitors; also: % is scaled to controls: 0 for no effect and ±100 for the full control effect; nearly all actives have a fitted effect of over 75% in size
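Step 1: enzyme (final 20 nM) with compound, 15 min RT. Step 2: substrate peptide 500 nM and SAM 20 uM, 2 h RT. Step 3: anti-H3K9me1 antibody and AlphaScreen beads, 10 min, then plate read.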
HP1b chromo inh = HP1-beta chromodomain-methylated histone interaction inhibition. AlphaScreen HP1-beta / biotin-H3K9me3 peptide binding. P83916. Potency, µM (highest dose often 114 µM), for inactives: at the top dose activity change, negative = inhibition, hits mostly inhibitors. 0.56% of 390,000 active; also: nearly all actives have a fitted effect of over 70% in size
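HP1-beta protein (50 nM final) preincubated 30 min at room temperature with biotinylated H3(1-18)K9me3 peptide (50 nM) in PBS pH 7.4, 0.01% Tween-20, then compound added for 30 min. AlphaScreen streptavidin donor/nickel chelate acceptor beads (10 ug/mL final), 30 min dark, luminescence read.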
PLK1 PBD block = PLK1 (human) polo-box domain binding inhibition; Plk1 PBD binding of FITC phosphopeptide, fluorescence polarization; 2.8% of 360,000 active; Potency, µM, inactives show max response, negative = inhibition, hits mostly inhibitors; also: series mostly up to about 57 µM; % is scaled to controls: 0 for no effect and ±100 for the full control effect; nearly all actives have a fitted effect of over 65% in size
BAZ2B inh = blocks human BAZ2B; Potency, µM (top dose mostly 114 µM), inactives show top-dose activity change, negative = inhibition, usual class: inhibitors; AID 504333; AlphaScreen BAZ2B-H3K14Ac peptide displacement; 4.4% of 360,000 active; also: % is scaled to controls: 0 for no effect and ±100 for the full control effect; nearly all actives have a fitted effect of over 60% in size
Target sequence (Q9UIF8 whole entry, looked up): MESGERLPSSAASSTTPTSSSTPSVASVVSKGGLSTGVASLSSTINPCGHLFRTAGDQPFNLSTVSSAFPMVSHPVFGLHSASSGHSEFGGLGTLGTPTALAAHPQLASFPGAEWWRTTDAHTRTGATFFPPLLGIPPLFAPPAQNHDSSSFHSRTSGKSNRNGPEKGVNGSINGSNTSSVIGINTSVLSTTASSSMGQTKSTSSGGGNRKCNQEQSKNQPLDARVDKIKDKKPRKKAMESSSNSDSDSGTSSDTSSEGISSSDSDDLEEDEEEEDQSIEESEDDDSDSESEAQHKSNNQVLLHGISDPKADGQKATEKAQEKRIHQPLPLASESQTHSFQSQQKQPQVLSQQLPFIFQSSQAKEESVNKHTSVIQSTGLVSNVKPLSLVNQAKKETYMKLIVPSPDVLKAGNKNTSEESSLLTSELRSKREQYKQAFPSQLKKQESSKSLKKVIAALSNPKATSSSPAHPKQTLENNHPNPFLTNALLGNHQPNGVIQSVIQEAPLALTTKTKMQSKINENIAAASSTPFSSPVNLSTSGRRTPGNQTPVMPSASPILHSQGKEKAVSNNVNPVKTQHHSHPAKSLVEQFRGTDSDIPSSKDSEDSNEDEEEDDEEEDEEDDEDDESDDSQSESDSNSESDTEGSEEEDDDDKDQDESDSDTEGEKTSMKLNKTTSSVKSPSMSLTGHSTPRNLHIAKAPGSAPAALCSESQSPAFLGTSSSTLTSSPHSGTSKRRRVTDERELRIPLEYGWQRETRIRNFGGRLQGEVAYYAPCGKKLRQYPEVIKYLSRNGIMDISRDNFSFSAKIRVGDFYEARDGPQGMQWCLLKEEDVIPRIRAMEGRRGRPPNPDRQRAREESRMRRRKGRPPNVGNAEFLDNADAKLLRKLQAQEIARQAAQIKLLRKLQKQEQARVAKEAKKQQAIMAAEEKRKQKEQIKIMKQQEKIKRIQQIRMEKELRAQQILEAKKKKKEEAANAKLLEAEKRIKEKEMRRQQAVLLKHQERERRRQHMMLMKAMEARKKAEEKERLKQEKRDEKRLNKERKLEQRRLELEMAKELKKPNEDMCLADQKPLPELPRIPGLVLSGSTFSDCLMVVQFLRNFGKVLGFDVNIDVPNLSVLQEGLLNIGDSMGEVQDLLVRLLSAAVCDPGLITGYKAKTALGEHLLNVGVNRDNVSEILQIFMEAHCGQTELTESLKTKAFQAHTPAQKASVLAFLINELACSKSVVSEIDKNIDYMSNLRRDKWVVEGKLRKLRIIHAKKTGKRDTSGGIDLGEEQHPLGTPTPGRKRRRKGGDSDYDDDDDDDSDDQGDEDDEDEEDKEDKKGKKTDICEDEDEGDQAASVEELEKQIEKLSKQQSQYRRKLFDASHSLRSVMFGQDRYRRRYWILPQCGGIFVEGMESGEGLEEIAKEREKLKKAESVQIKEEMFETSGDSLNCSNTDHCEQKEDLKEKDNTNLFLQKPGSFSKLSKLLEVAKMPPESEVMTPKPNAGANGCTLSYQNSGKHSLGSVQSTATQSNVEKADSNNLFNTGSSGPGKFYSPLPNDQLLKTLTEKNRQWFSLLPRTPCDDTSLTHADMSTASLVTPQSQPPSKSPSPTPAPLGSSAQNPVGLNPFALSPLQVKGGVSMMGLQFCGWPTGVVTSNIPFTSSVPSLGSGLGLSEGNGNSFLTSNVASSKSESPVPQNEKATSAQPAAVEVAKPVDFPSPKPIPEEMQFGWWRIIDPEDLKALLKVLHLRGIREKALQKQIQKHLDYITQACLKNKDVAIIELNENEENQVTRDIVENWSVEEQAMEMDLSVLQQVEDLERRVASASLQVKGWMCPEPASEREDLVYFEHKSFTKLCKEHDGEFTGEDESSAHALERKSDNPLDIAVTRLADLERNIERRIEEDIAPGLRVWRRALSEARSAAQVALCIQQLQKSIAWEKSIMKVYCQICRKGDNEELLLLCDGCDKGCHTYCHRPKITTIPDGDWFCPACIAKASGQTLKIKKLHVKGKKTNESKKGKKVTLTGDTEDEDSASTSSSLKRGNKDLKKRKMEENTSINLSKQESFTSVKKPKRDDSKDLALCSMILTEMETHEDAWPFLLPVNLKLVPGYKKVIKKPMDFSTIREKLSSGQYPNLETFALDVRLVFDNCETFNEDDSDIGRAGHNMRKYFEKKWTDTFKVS
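Inhibition is scored as reduced AlphaScreen emission. The BAZ2B/b-H3(5-23)K14Ac complex (50 nM each) in PBS pH 7.4, 0.01% Tween-20 meets compound (up to 110 uM) for 30 min at RT before bead addition.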
Starred values were filed as active, the others as inactive; ? = inconclusive; / = not tested or not shown; ! = not confirmed by another sample; [ ] = another dose, or the depositor's remark. Calls follow the shape of the dose curve; as a rule, active = well fitted curve in the direction sought with a large enough effect; inconclusive = small, poorly fitted or top-dose-only effect, or another doubt; inactive = no such curve, though single readings can be large; an effect the other way counts as inactive or inconclusive. Potency is read from the fitted curve at half-maximal effect.

SMILES	JMJD2A Tudor	12-LOX inh	G9a block	HP1b chromo inh	PLK1 PBD block	BAZ2B inh
CCn1c(CSc2nnc(-c3cccnc3)n2-c2ccccc2C)nc2cc(C(=O)O)ccc21	/	/	13µM*	/	/	?
Cc1nnsc1C(=O)Oc1ccc(C#N)cc1	89µM*	-26%	16µM*	17%	/	?
COc1cccc(NC(=O)N2CCCC2C(=O)NC23CC4CC(CC(C4)C2)C3)c1 (configuration not stated)	1%	3%	-3%	41%	-4%	-9%
N#Cc1c(Cl)nc(N/N=C/c2ccccc2)c(Cl)c1Cl	-5%	-17%	-24%[59 µM]	19%	0%	-35%
Cc1cccc(C(=O)NNC(=O)c2ccc(Br)cc2)c1	-12%	-15%	1%	22%	-3%	-20%
CC(C)(C)NCCCCOc1ccc(F)cc1	-6%	-1%	-16%	29%	-2%	-6%
CC1CN(c2oc(COc3ccc(Cl)cc3Cl)nc2C#N)CC(C)O1 (configuration not stated)	?	0%	?	-49%	0%	35µM*
Cc1cc(C)cc(NC(=O)CSc2nnc(CNC(=O)c3ccco3)o2)c1	-17%	6%	2%	14%[57 µM]	-9%	-18%
COCc1nc(-c2ccc(OC3CN(C(=O)Nc4cccc(C)c4)C3)cc2)no1	/	8%	/	/	/	/
COc1ccc(-c2ccc3c(c2)S(=O)(=O)c2cccc(C(=O)NCc4cccc(OC(F)(F)F)c4)c2C3=O)cc1OC	-11%	/	/	33%	4%	/
Cc1ccc(S(=O)(=O)N(Cc2nc3nc(C)cc(C)n3n2)c2cccc(C)c2)cc1	/	-37%	/	/	/	/
Cc1ccc(OCC(O)CNCc2ccccc2)cc1C (configuration not stated)	-18%	-7%	8%[59 µM]	9%	-13%	-1%
Cc1noc(C)c1S(=O)(=O)N1CCCC2(C1)Nc1cccnc1NC2=NC1CCCC1 (configuration not stated)	/	102%	/	/	/	/
COC(=O)N/N=C(\C)c1ccc(Br)cc1	-13%	-7%	1%[59 µM]	19%	-11%	8%
COc1ccc(/C=N/Nc2nc(C)cc(-c3ccccc3)n2)c(OC)c1	-10%	0%	-1%	32%	-14%	3%
COc1ccc(CC(=O)NCc2ccc3c(c2)cc(C)n3C)cc1	-13%	2%	-30%	25%	-16%	-23%
C=CCn1c(SCC(=O)O)nnc1-c1cccc(Cl)c1	4%	7%	2%[12.7 µM]	55%	-6%	2%
COc1ccc(S(=O)(=O)N2CCN(Cc3cccc([N+](=O)[O-])c3)CC2)cc1	20µM*	-75%	/	?	-4%	/
NCCCn1c(C(=O)c2ccc(Cl)cc2)c2ccc(C(F)(F)F)cc2[n+]1[O-]	-27%	-10%	11%[2.33 µM]	28%	0%	1%
CCc1nnsc1C(=O)N(C)Cc1ccc(F)cc1F	/	42%	/	/	/	/
COc1cccc(Cn2nnc(C(=O)Nc3cc(C)ccc3OC)c2N)c1	?	/	-49%	5%	27µM*	-2%
COCCNc1nnc(SCC(=O)c2cc(C)n(C3CC3)c2C)s1	/	24%	/	/	-16%	/
CCOC(=O)C1=C(Cc2ccc(OC)cc2)C(=O)c2ccccc2C1=O	40µM*	/	2.8µM*	18µM*	12µM*	22µM*
CC(/C=C/c1ccc(C)o1)=C\C(=O)O	-31%	-11%	8.9µM*	-16%	-27%	-3%
COc1ccccc1N1CC(C(=O)Nc2cc(Cl)ccc2-n2cncn2)CC1=O (configuration not stated)	/	-24%	/	/	/	/
SMILES	JMJD2A Tudor	12-LOX inh	G9a block	HP1b chromo inh	PLK1 PBD block	BAZ2B inh
COc1ccc(-c2nnc3ccc(SCC(=O)Nc4nccs4)nn23)cc1OC	7%	?	32µM*	22%	-7%	-10%
COC(=O)c1ccc(COC(=O)c2cc3c(s2)CCCCC3)o1	/	-27%	/	/	/	/
Cc1ccccc1-n1c(C)n[nH]c1=S	20µM*	?	22µM*	-4%	-27%	9%[57.1 µM]
COc1ccccc1N(O)C1CC(=O)N(c2ccc(Br)cc2)C1=O (configuration not stated)	25µM*	?	?	?	3µM*	?
COCCOC(=O)/C(=C/c1ccc(OC(=O)c2ccccc2)cc1)C(C)=O	-6%	/	50µM*	36%	21µM*	-2%
S=c1[nH]nc(Cc2noc3ccccc23)n1-c1ccccc1	11µM*	-13%	2.8µM*	19%	-3%	0%
CCC(Nc1nc(-c2ccccc2)nc2ccccc12)C(=O)O (configuration not stated)	-2%	-27%[57.4 µM]	-10%	48%	-16%	11%
Cc1nc(NCc2ccc3c(c2)OCO3)c2oc3ccccc3c2n1	-32%	22µM*	?	1%	-6%	-9%
O=c1c2ccccc2c(C=NCc2ccccn2)c(O)n1-c1ccccc1Cl	?	0%	?	-17%	-7%	?
O=C(CCN1C(=O)c2ccccc2C1=O)Nc1ccccc1C(F)(F)F	-10%	-17%	45µM*	38%	-14%	1%
COc1ncccc1-c1nnn(-c2ccccc2Br)n1	-27%	28µM*	/	37%	-19%	/
Cc1ccc(CN(C(=O)Cc2coc3ccc(C(C)C)cc23)C2CCS(=O)(=O)C2)cc1 (configuration not stated)	/	-19%	/	/	/	/
CCN(CC)C(=O)CSc1nnc(-c2cnccn2)n1-c1ccccc1	6%	-19%	4%	36%	-6%	1%
C/C(=N\Nc1ccc(F)cc1F)c1ccc(N2CCOCC2)cc1	?	?	7.9µM*	-10%	-20%	-37%
CC(=O)c1sc(NC(=O)CCOc2ccccc2)nc1C	-16%	-13%	-28%	32%	-6%	-18%
COc1ccccc1C1/C(=C(\O)c2ccc3c(c2)OCCO3)C(=O)C(=O)N1Cc1cccnc1 (configuration not stated)	50µM*	-18%	?	1%[57 µM]	-14%	?
COc1cc2c(=O)n(CCCN3CCOCC3)c(=S)[nH]c2c(OC)c1OC	32µM*	?	13µM*	-10%	?	-3%
CC(Oc1ccc(Cl)cc1)C(=O)Nc1ccccc1N1CCOCC1 (configuration not stated)	20%	-15%	/	63%	2%	/
CCc1c(C)[nH]c2c1C(=O)C(CN1CCOCC1)CC2 (configuration not stated)	-28%	-5%	19µM*!	5%	-5%	/
Cn1c2ccc(CC(=O)O)cc2c2cc(CC(=O)O)ccc21	-12%	-15%	50µM*	27%	-11%	?
CC1(C)CC(=O)c2cc3c(nc2C1)CC(C)(C)CC3=O	4%	-4%	-42%	65%	-10%	-2%
